# ATXN2 expr inh = reduces ATXN2 reporter expression in HEK-293 cells. HEK-293 ATXN2-luciferase reporter, luminescence, 24 h. Potency, µM (highest dose often 57 µM), most hits filed as inhibitors. hit rate 0.72% among 360,000. AID 1745845; further: nearly all actives have a fitted effect of over 55% in size
#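 qHTS (up to 57 uM final) was run with 24 h compound exposure of reporter cells at 37 °C. Each well was multiplexed: SteadyGlo luminescence measured ATXN2-luciferase expression after a fluorogenic Gly-Phe-AFC viability readout (25 uM final).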
# LDHA inh = LDHA (human) enzyme inhibition | purified LDHA, NADH/diaphorase-resazurin fluorescence; active compounds read low | AID 1347041 | hit rate 0.15% among 480,000 | activity change, % (values are at about 110 or 230 µM) | P00338; in the data active means activity change below about -30%; inconclusive means mostly about -25% to -30%
#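 Human LDH5 at 2 nM final in Tris HCl pH 7.4 with 0.06 mM NADH and 0.2 mM pyruvate, reacted 5 minutes at room temperature. Remaining NADH coupled via diaphorase/resazurin; resorufin fluorescence read at 0 and 20 minutes, normalized to enzyme-free and DMSO wells.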
# TGFb SMAD3 inh = inhibitors of TGF-b signaling | hit rate 1.2% among 410,000 | HepG2 CAGA-GFP TGF-b/SMAD3 reporter, GFP fluorescence, 18 h; TGF-beta stimulated, 500 pg/mL final | Potency, µM (titrated, usually from 46.1 µM), hits mostly inhibitors | AID 588855; further: nearly all actives have a fitted effect of over 65% in size
#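 TGF-beta reporter screen: HEPG2 CAGA-GFP, 1% FBS, 500 pg/mL TGF-beta final, 18 h; per-cell GFP summed per well; curves fitted and categorized by class.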
# IDH1 R132H inh = human IDH1 R132H inhibition. O75874. IDH1-R132H enzyme, NADPH consumption, diaphorase/resazurin fluorescence. Potency, µM (titrated, usually from 76.6 µM), most hits filed as inhibitors. hit rate 0.093% among 390,000. AID 602179; further: nearly all actives have a fitted effect of over 65% in size
# Target sequence (O75874 whole entry R132H, stated change not applied): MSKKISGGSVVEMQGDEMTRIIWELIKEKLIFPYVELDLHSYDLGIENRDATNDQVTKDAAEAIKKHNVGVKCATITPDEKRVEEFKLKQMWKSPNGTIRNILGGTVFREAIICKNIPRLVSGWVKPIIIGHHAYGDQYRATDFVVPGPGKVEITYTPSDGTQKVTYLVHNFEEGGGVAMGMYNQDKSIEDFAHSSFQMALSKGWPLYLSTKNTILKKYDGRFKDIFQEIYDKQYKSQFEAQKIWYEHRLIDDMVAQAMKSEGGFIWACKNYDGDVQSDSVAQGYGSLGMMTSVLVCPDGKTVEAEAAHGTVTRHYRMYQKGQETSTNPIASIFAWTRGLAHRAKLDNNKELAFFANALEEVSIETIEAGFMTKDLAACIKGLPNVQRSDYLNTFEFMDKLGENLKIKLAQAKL
#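 IDH1-R132H (0.5 ug/mL dispensed) in pH 7.5 Tris buffer was preincubated 30 min with compound, then given a substrate mix of 0.016 mM NADPH and 2 mM alpha-KG for 80 min at room temperature; remaining NADPH was read by diaphorase/resazurin fluorescence.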
# HepG2 tox-1 = HepG2 cytotoxicity, counter-screen for TGF-b inhibitors; HepG2 CAGA-GFP viability, ATP luminescence, 18 h; Potency, µM (titrated, usually from 46.1 µM), hits mostly cytotoxic; hit rate 0.76% among 410,000; AID 588856
#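 HepG2 CAGA-GFP cells (1000/well, DMEM with 1% FBS) received compound, then TGF-beta at 500 pg/mL final, and were incubated 18 hours at 37 degrees C. Viability was read by CellTiter-Glo luminescence. Media-only wells were set as complete cell-killing and DMSO as no toxicity.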
# ATXN viability = viability counter-screen for ATXN expression inhibitors; Potency, µM (titrated, usually from 56.7 µM), actives largely listed as cytotoxic; S2 cells (HEK-293 line with an ATXN2-luciferase reporter) viability, CellTiter-Fluor protease fluorescence, 24 h; AID 651635; hit rate 0.49% among 400,000; further: nearly all actives have a fitted effect of over 40% in size
# TGFb confirm = confirmation of TGF-b signaling inhibitors in HepG2 reporter cells. shares compounds with TGFb SMAD3 inh. HepG2 CAGA-GFP TGF-b reporter, GFP fluorescence, 18 h; cells stimulated with TGF-beta, 500 pg/mL. Potency, µM (doses to about 46.1 µM), actives largely listed as inhibitors. hit rate 63% among 1,600; further: nearly all actives have a fitted effect of over 65% in size
# HepG2 tox-2 = toxic to HepG2 cells in TGF-b counterscreen. shares compounds with TGFb SMAD3 inh. HepG2 CAGA-GFP viability, ATP luminescence, 18 h; cells stimulated with TGF-beta, 500 pg/mL. Potency, µM (top dose mostly 46.1 µM), most hits filed as inhibitors. hit rate 27% among 1,600. AID 720535; further: nearly all actives have a fitted effect of over 70% in size
# TGFb CCL64 inh = blocks TGF-b signaling in CCL64 reporter cells; shares compounds with TGFb SMAD3 inh; CCL64 CAGA-GFP reporter, TGF-b stimulated, GFP fluorescence, 18 h; Potency, µM (titrated, usually from 46.1 µM), usual class: inhibitors; hit rate 41% among 1,600; AID 720536; further: nearly all actives have a fitted effect of over 65% in size
# TGFb COP inh = TGF-b inhibition validated with COP promoter; shares compounds with TGFb SMAD3 inh; HepG2 COP-GFP TGF-b reporter, GFP fluorescence, 18 h; cells stimulated by added recombinant TGF-beta; Potency, µM (doses to about 46.1 µM), actives largely listed as inhibitors; AID 720537; hit rate 3% among 1,600; further: nearly all actives have a fitted effect of over 70% in size
# Hits are given with their value; i = inactive; ? = inconclusive; nt = not tested or not shown; [ ] = another dose, or the depositor's remark. An excerpt weighted towards active compounds, which were near 2.2% of everything screened. Unless noted, the call rests on the fitted dose curve; in most records, active means well fitted curve in the direction sought with a large enough effect; inconclusive means small, poorly fitted or top-dose-only effect, or another doubt; inactive means no such curve, though single readings can be large; an effect the other way counts as inactive or inconclusive.
SMILES,ATXN2 expr inh,LDHA inh,TGFb SMAD3 inh,IDH1 R132H inh,HepG2 tox-1,ATXN viability,TGFb confirm,HepG2 tox-2,TGFb CCL64 inh,TGFb COP inh
O=C(/C=C/c1ccccc1)c1cc2cc(Br)ccc2oc1=O,nt,i,nt,nt,nt,nt,nt,nt,nt,nt
CCOc1ccccc1NC(=O)c1nc(S(=O)(=O)Cc2ccccc2)ncc1Cl,nt,i,5µM,i,6.3µM,8.9µM,2.9µM,5.8µM,4.6µM,7.3µM
Cc1ccc(CNc2cnccn2)cc1,i,i,i,i,i,i,nt,nt,nt,nt
CCn1c2ccccc2c2cc(/C=N/NC(=O)c3cccc(C)c3)ccc21,?,i,i,i,i,i,nt,nt,nt,nt
NC(c1csc(NC(=O)Nc2cccc(Cl)c2)n1)c1ccccc1Cl (configuration not stated),?,i,10µM,nt,i,?,18µM,?,?,i
COc1cc(/C=C/C(=O)O)ccc1O,i,i,i,i,i,i,nt,nt,nt,nt
O=S(=O)(NCC(Nc1ccccc1)c1ccccc1)c1ccc(Cl)cc1 (configuration not stated),?,i,10µM,i,i,?,?,i,i,i
CC(C)C[C@H]1CNC(=S)N1C[C@H]1CCCN1C[C@H](Cc1ccc(O)cc1)N1C[C@H](Cc2ccc(O)cc2)N(CCc2ccccc2)C1=S,?,i,10µM,nt,i,nt,?,15µM,4.6µM,i
Cc1ccc(S(=O)(=O)N2CCCCC2)cc1C(=O)OC1CCCCC1=O (configuration not stated),i,i,?,i,i,i,?,i,i,i
COc1ccc(C(NC(C)=O)c2cc(Cl)c3cccnc3c2O)cc1 (configuration not stated),4.5µM,i,7.1µM,i,i,i,?,?,13µM,i
O=C(NC1CCCC1)N1CCCC1,nt,i,nt,nt,nt,nt,nt,nt,nt,nt
CC(=O)c1ccc(OCc2cc(C(=O)N(C)Cc3ccccn3)no2)cc1,i,i,i,i,i,i,nt,nt,nt,nt
O=C(O)C1Nc2c(Cl)cc(Cl)c(Cl)c2C2C=CCC12 (configuration not stated),nt,i,i,i,i,i,nt,nt,nt,nt
O=C(N/N=C/c1ccccn1)c1cc(C2CC2)nc2ccccc12,i,i,i,i,i,i,nt,nt,nt,nt
COc1ccc2c(c1)sc1nc(-c3ccccc3)cn12,?,i,10µM,i,i,i,?,?,14.6µM,i
CCC(=O)OCC(=O)Nc1ccc([N+](=O)[O-])cc1OC,i,i,i,i,i,i,nt,nt,nt,nt
CS(=O)(=O)c1ccc2nc(NC(=O)Nc3cccc(Cl)c3)sc2c1,i,i,2.2µM,i,i,?,16µM,?,?,i
Cc1[nH]c2ccccc2c1C(c1ccc(O)cc1)c1c(C)[nH]c2ccccc12,nt,i,nt,nt,nt,nt,nt,nt,nt,nt
CCc1nc2ccc(C(=O)N3CCN(c4cccc(C(F)(F)F)c4)CC3)cc2nc1CC,i,i,20µM,i,i,i,?,i,?,i
O=c1cc(N2CCN(c3cccc(Cl)c3)CC2)[nH]c(=O)n1C1CCCCC1,?,i,i,i,i,i,nt,nt,nt,nt
Cc1ccc(NC(=O)c2nc(S(=O)(=O)Cc3ccccc3F)ncc2Cl)cc1C,nt,i,?,nt,i,nt,nt,nt,nt,nt
CCc1ccccc1NC(=O)N1CCCc2ccccc21,i,i,i,i,i,i,nt,nt,nt,nt
CC(=O)OC(C)(C)/C=C/C(=O)[C@](C)(O)C1[C@H](O)C[C@@]2(C)C3CC=C4C(C=C(O[C@@H]5O[C@H](CO)[C@@H](O)[C@H](O)[C@H]5O)C(=O)C4(C)C)[C@]3(C)C(=O)C[C@]12C (some centres not stated),i,i,5µM,i,i,?,5.2µM,?,3.3µM,i
CCc1nnc(SCC(=O)Nc2nccs2)n1CC,i,i,i,i,i,i,nt,nt,nt,nt
C/C(=N\NC(=O)COc1ccc(C(C)(C)C)cc1)c1ccc(N2CCOCC2)cc1,nt,i,i,i,i,i,nt,nt,nt,nt
SMILES,ATXN2 expr inh,LDHA inh,TGFb SMAD3 inh,IDH1 R132H inh,HepG2 tox-1,ATXN viability,TGFb confirm,HepG2 tox-2,TGFb CCL64 inh,TGFb COP inh
O=[N+]([O-])c1ccc(N2CCN(Cc3ccccc3)CC2)c2c1no[n+]2[O-],nt,i,3.2µM,i,3.5µM,3.5µM,?,4.1µM,5.2µM,?
CCN(C=NC1=NN(c2cccc(C(F)(F)F)c2)CC1)CC,i,i,i,i,i,i,nt,nt,nt,nt
COC(=O)CCS(=O)(=O)c1nc(-c2ccccc2)cc(C(F)(F)F)n1,?,i,5.01µM,i,14.1µM,nt,4.61µM,14.6µM,2.06µM,?
Cc1cc(N2CCN(C)CC2)ccc1NC(=O)c1c2c(nc3ccccc13)CCN(Cc1ccccc1)C2,i[11.3 µM],i,10µM,i,10µM,?,3.3µM,2.6µM,8.2µM,12µM
COc1cc(/C=C/C(=O)c2ccc([N+](=O)[O-])o2)ccc1O,?,i,1.1µM,i,i,3.5µM,4.1µM,8.2µM,2.9µM,?
O=C(CSc1n[nH]c(=O)n1C1CC1)c1ccc(F)cc1,i,i,i,i,i,i,nt,nt,nt,nt
CN(Cc1cccc(Cl)c1Cl)C(=O)c1cccc(S(=O)(=O)N2CCN(Cc3ccccc3)CC2)c1,i,i,8.9µM,i,i,?,10µM,?,?,i
COc1ccc(CNC(=O)c2cc3c(=O)n(Cc4ccco4)ccc3nc2C)cc1,nt,i,?,i,i,nt,nt,nt,nt,nt
CCn1c(C(=O)N2CCCC(C(=O)NCCCc3ccccc3)C2)cc2sccc21 (configuration not stated),i,i,i,i,i,i,nt,nt,nt,nt
Cc1c(NC(=O)c2ccc(F)c(S(=O)(=O)N3CCOCC3)c2)c(=O)n(-c2ccccc2)n1C,i,i,i,i,i,i,nt,nt,nt,nt
COc1cccc(C2c3cc4c(cc3OC(NNC(N)=O)C2C)OCO4)c1O (configuration not stated),i,i,10µM,i,i,?,8.2µM,i,?,i

# Screening results: PubChem, National Center for Advancing Translational Sciences (NCATS)
